# Laboratory results: PMC4336329 (PLoS ONE, 2015)
# Hit rate of the full screen: of about 310,000 compounds, about 14,000 (4.5%) showed an effect of 50% or more. The effect is printed as a negative number. Many of the other results were omitted from the sample, so strong results are more common in it than they were.
# Target: human ether-à-go-go-related gene (hERG) potassium channel (human, UniProt Q12809)
# Assay: primary screen, population patch clamp on CHO cells stably expressing hERG; higher = less effect of the substance
# 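Also: peak tail current of the secondary pulse compared with the same well before compound.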
# Sequence of human ether-à-go-go-related gene (hERG) potassium channel (Q12809 whole entry, looked up): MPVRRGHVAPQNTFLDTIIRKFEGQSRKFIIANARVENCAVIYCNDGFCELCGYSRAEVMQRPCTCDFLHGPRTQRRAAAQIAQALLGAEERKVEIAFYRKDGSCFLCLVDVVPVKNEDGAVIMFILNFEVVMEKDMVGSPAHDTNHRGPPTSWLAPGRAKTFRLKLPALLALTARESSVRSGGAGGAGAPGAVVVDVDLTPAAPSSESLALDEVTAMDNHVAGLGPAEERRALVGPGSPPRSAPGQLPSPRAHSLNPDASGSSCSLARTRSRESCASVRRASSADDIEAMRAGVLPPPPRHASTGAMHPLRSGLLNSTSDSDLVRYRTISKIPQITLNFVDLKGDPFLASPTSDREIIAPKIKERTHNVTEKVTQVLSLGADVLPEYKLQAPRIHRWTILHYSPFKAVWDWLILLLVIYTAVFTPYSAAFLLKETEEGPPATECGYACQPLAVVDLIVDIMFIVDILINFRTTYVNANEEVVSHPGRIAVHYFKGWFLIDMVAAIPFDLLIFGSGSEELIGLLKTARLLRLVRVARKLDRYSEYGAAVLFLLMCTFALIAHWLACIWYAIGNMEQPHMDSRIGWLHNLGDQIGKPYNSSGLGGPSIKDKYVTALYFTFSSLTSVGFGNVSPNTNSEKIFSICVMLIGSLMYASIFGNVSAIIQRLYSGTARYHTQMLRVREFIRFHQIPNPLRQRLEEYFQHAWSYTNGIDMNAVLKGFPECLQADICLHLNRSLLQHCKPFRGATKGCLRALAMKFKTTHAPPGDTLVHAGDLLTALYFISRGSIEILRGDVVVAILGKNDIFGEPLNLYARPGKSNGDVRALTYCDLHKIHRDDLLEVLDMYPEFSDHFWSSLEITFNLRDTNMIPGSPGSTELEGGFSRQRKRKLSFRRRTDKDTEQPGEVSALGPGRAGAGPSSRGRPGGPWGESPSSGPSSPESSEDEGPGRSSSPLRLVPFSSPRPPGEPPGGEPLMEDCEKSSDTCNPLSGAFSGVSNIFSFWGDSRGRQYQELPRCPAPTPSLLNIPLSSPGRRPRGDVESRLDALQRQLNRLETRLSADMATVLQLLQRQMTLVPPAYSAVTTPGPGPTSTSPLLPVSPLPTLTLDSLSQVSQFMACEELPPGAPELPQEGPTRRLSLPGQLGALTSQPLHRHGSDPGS
row,Structure (SMILES),"hERG current change (%, negative = inhibition) at 10uM [%]"
1,Cc1ccc(/C=N/NC(=O)C(NC(=O)c2ccccc2)c2n[nH]c(=O)c3ccccc23)cc1 (centres unmarked),-2.54
2,COc1ccccc1NC(=S)NNC(=O)c1c(Cl)c(C)nn1C,32.8
3,Cn1c(=O)n(Cc2ccccc2F)c2ccccc21,-16.3
4,O=C(OCCCN=C1NS(=O)(=O)c2ccccc21)C1CC(=O)N(c2ccc(Cl)cc2)C1 (centres unmarked),-58.7
5,O=C(Cc1ccc(NC2=NC3CS(=O)(=O)CC3S2)cc1)NCCc1ccccc1 (centres unmarked),6.22
6,Cc1ccc(NC(=O)CCc2nnc3ccc(NCc4ccco4)nn23)cc1,-2.39
7,Cc1cccc(/C=N/NC(=O)CN2CCCCCCC2)c1,-45.9
8,COc1ccc(C)cc1-n1nnnc1SCC(=O)NC1CC1,0.673
9,CCNC(=O)/C(C#N)=C/c1c(N2CCCCCC2)nc2ccccn2c1=O,-9.13
10,Cc1nn(C)c(Cl)c1CN1CCCC(C(=O)Nc2cccc(-n3cccn3)c2)C1 (centres unmarked),-50.2
11,O=C(CCNS(=O)(=O)/C=C/c1ccccc1)NCCc1c[nH]c2ccccc12,3.88
12,O=C(CSCc1cccc(Br)c1)NC1CC1,-6.25
13,Cc1ccc(NC(=O)Nc2c(Cl)cccc2Cl)cn1,14
14,CCCOc1ccc(/C=N/Nc2cc(N3CCOCC3)ncn2)c(O)c1,13.4
15,CCN(CC)C(=O)CSc1nc2c(sc(=S)n2-c2ccccc2OC)c(=O)n1-c1ccccc1,-4.22
16,Cc1ccc(C(=O)c2ccccc2C(=O)OCC(=O)NCCc2ccc(Cl)cc2Cl)cc1,-9.96
17,COc1ccc(-n2nc3c(c2NC(=O)c2ccc(S(=O)(=O)N4CCOCC4)cc2)CS(=O)(=O)C3)cc1,14.6
18,CCOc1ccc(OCC)c(NC(=O)CN(c2ccc(C)cc2)S(=O)(=O)c2c(C)noc2C)c1,3.31
19,Nc1c(NCc2ccccc2)c(=O)c1=O,-6.37
20,COc1ccc(CNC(=O)C2CC(=O)N(C3CCCC3)C2)cc1 (centres unmarked),-8.14
21,CC(C)N1CCN(Cc2ccccc2-c2ccco2)CC1CCO (centres unmarked),-35.3
22,Cc1csc(NC(=O)c2ccccc2)n1,16.8
23,Cc1oc2ncnc(N)c2c1C,8.52

row,Structure (SMILES),"hERG current change (%, negative = inhibition) at 10uM [%]"
1,COc1cc(/C=N/NC(=O)COc2ccccc2C)ccc1OC(=O)c1cccs1,-0.671
2,Cc1ccccc1OCCn1cnc2cc([N+](=O)[O-])ccc2c1=O,-7.38
3,Cc1cc(C)c2nc(N(CCN(C)C)C(=O)c3ccc4ccccc4c3)sc2c1.Cl,11.6
4,Cc1ccccc1OCC(O)CN1CCN(c2ccccn2)CC1.Cl (centres unmarked),-48.8
5,CCOc1cc(CNCCc2ccccc2F)ccc1OC.O=C(O)C(=O)O,-42.1
6,C=CCNCCCCOc1c(Cl)cc(C)cc1Br.O=C(O)C(=O)O,-31.7
7,Cc1occc1-c1nnc(SCC(=O)NCC2CCCO2)n1C (centres unmarked),-2
8,Cl.N#CC(c1ccccc1)C1CCN(Cc2ccccc2)CC1 (centres unmarked),-50.9
9,NC(=S)N=Nc1c(O)n(CCCl)c2ccc(Cl)cc12,9.1
10,O=C(Oc1ccccc1C(=S)N1CCOCC1)c1ccccc1,7.59
11,COc1cccc(OCc2cc(C(=O)NC(C)c3cnn(C)c3C)no2)c1 (centres unmarked),-2.65
12,CC1(C)Cc2ccccc2-c2nnc(SCC(=O)Nc3ccc4c(c3)OCO4)n21,-63.2
13,CSc1ncc(CN2CCN(C(C)C)C(CCO)C2)cn1 (centres unmarked),-2.82
14,O=C(COc1ccccc1)Nc1nc2cc3c(cc2s1)OCCO3,7.49
15,C=C(Br)Cn1c(CCCC)nc2ccccc21,-21.6
16,CCOc1ccc2nc(N(CCN(C)C)C(=O)/C=C/c3cccs3)sc2c1.Cl,4.24
17,CC(C)(C)c1cc(NC(=O)COC(=O)c2ccc(O)cc2O)n(-c2ccccc2)n1,-79.3
18,O=C(NC1CCCCC1)c1ccc(COc2ccccc2)o1,2.32
19,O=C(Nc1ccccc1)N1CCC(c2ccccc2)C1 (centres unmarked),-4.49
20,COc1cc(C(=O)Nc2ccc(S(=O)(=O)NC(C)C)cc2)cc(OC)c1OC,-2.49
21,O=C(Cn1cccc1C(=O)c1ccccc1)NCCCN1CCc2ccccc2C1,-74.1
22,COc1ccc(C2=NS(=O)(=O)N(C)C(C(=O)N3CCCCC3)=C2)cc1OC,-4.54
23,Cc1cc(C)n2c(Br)c(CN3CC4CC(C3)c3cccc(=O)n3C4)nc2n1 (centres unmarked),0.651

row,Structure (SMILES),"hERG current change (%, negative = inhibition) at 10uM [%]"
1,CCN(CC)CCCNC(=O)CCn1nc(-c2ccccc2)ccc1=O,-56.8
2,O=C(Cn1c(=O)[nH]c2ccccc2c1=O)N1CCN(Cc2ccc3c(c2)OCO3)CC1,0.172
3,Cc1ccn2c(NCc3ccc4c(c3)OCO4)c(-c3ccc(O)cc3)nc2c1,-11.6
4,O=C(CCC(=O)c1ccc(F)cc1)Nc1cccc(C(F)(F)F)c1,7.22
5,O=C(OC(c1ccccc1)c1nccc2ccccc12)c1cc([N+](=O)[O-])cc([N+](=O)[O-])c1 (centres unmarked),22.9
6,O=C(CCN1CCN(C(=O)c2ccco2)CC1)Nc1ccc(F)cc1,-22.4
7,CCNC(=O)NC(=O)C(C)N1C(=O)NC(c2ccccc2)(c2ccccc2)C1=O (centres unmarked),-43.6
8,C=CCNC(=S)/N=C/c1c(O)[nH]c(=O)[nH]c1=O,-52.8
9,CC1Cc2ccccc2N1S(=O)(=O)c1cccc(C(=O)NCc2ccccn2)c1 (centres unmarked),-67.6
10,O=C(CCc1nnc2ccc(NCc3ccccc3Cl)nn12)N1CCC2(CC1)OCCO2,-67.7
11,COc1ccc(-n2c3c(cc(C#N)c2=O)C(=O)CCC3)cc1,29.1
12,O=C(N/N=C/c1ccc(Cl)cc1Cl)C(=O)NC1CC1,17.4
13,CN(C)CCCNCC(=O)NN(c1ccccc1)c1ccccc1.O=C(O)C(=O)O,-17.4
14,Cc1ccc(NC(=O)/C(=C\c2cccs2)NC(=O)c2ccccc2)cc1,-3.84
15,CCC(C)NC(=O)CSc1nc2c(sc(=S)n2Cc2ccco2)c(=O)n1-c1ccccc1 (centres unmarked),-9.99
16,COCCCNC(=O)CN1C(=O)/C(=C\c2ccc(C)cc2)Sc2ccccc21,-15.8
17,Cc1cc(N(C)C)c(C#N)c(N2CCCCC2)n1,-4.92
18,CCN(CC)CCn1c2c(c(SCC(=O)Nc3nc4ccccc4s3)nc1=O)CCC2,-58.3
19,O=C(COC(=O)COc1ccccc1[N+](=O)[O-])Nc1cccc(Br)c1,9.05
20,COCCCN1C(=O)C(O)=C(C(C)=O)C1c1cccc(F)c1 (centres unmarked),7.18
21,Cc1ccccc1NC(=S)N(CCCN1CCOCC1)Cc1cccs1,-39.9
22,CN(C)S(=O)(=O)c1ccc(NC(=O)CCNC(=O)c2ccc([N+](=O)[O-])cc2)cc1,-12.7
23,CCN(CC)CCOC(=O)C(Cc1ccco1)Cc1cccc2ccccc12.O=C(O)C(=O)O (centres unmarked),-76.8

row,Structure (SMILES),"hERG current change (%, negative = inhibition) at 10uM [%]"
1,O=C(NCC(=O)N(Cc1ccco1)C(C(=O)NC1CCCC1)c1ccncc1)c1cccs1 (centres unmarked),-0.29
2,O=[N+]([O-])c1cc(S(=O)(=O)NCCc2ccccn2)ccc1Cl,-21.8
3,Fc1ccc(NC(=S)N2CCN(C/C=C/c3ccccc3)CC2)c(F)c1,-25.8
4,Cc1csc2ncnc(NCCc3ccccn3)c12,-22.4
5,Cc1ccc(NC(=O)N(CCCN2CCOCC2)Cc2cccnc2)cc1C,-10.8
6,COc1ccc(OCCN2CCN(C(=O)c3ccc(OC)c(OC)c3)CC2)cc1,-58.8
7,NC(=O)c1cc(S(=O)(=O)NCc2ccc(F)cc2)cs1,3.37
8,O=C(c1cccc(S(=O)(=O)N2CCOCC2)c1)N(CCc1ccccc1)Cc1ccccc1,-55.4
9,COC(=O)c1ccc(/C=N\N2CCN(Cc3ccc(C)cc3)CC2)cc1,9.51
10,CCOCCCNC(=O)c1ccc2c(c1)ncn2-c1ccccc1OC,-4.39
11,CC(C)CCNC(=O)CCn1nc(-c2ccc(Cl)cc2)ccc1=O,-54.6
12,CC(C)Cc1nnc(NC(=O)CCC(=O)N2CC(C)CC(C)C2)s1 (centres unmarked),-50.8
13,O=C(/C=C/c1ccc2c(c1)OCO2)c1cccnc1,-27.8
14,CCOCCn1cnc2sc(C(=O)NCC(=O)OCC)c(C)c2c1=O,-3.75
15,C=CCn1c(=N)n(CC(O)COc2ccccc2OC)c2ccccc21.Cl (centres unmarked),-67
16,Cc1ccc(S(=O)(=O)NCCSCc2ccco2)cc1,-4.42
17,O=C1N/C(=N\N=C\c2cccs2)SC1Cc1ccc(Cl)cc1 (centres unmarked),-8.96
18,CC(CNS(=O)(=O)c1ccc2c(c1)CC(=O)N2C)c1ccccc1 (centres unmarked),-12.3
19,O=C(NC1CCCC1)C(c1cc2c(cc1[N+](=O)[O-])OCO2)N1CCCC1 (centres unmarked),20.6
20,COC(=O)CCC(=O)OC1(C)C(=O)C2=CN(C3CC3)C(c3ccc(OC)cc3)=CC2=C(Br)C1=O (centres unmarked),14.4
21,CCn1ncc(/C=C/C(=O)c2ccccc2)c1C,5.83
22,CCCOc1ccc(-c2nc(=S)[nH][nH]2)cc1,20.1
23,CCN(Cc1ccccc1)C(=O)CCc1nc(CN2CCN(C(=O)c3ccc([N+](=O)[O-])cc3)CC2)no1,-64.2
